The panel holds about 79,000 compounds, 15% with a hit somewhere; the sample as a whole holds those more often. Values without a mark were called inactive. Calls of active or inactive are those of the source. Cut-off read from the data, not from the text of the source: active = growth inhibition above about 70%; inactive = the rest.

Test [1] can be described thus: NCI Yeast Anticancer Drug Screen. Data for the rad50 strain (AID 155).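 Note: 0% = growth of vehicle-only cultures of the same strain.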 The following applies: S. cerevisiae rad50 strain growth inhibition; at 50.0 µM; active compounds read high. The procedure, abridged: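 Yeast carrying a defined DNA repair defect were exposed to test compounds, and growth was compared with vehicle-treated controls to give percent inhibition.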
The nature of test [2]: NCI Yeast Anticancer Drug Screen. Data for the mec2-1 strain (AID 157). The following applies: S. cerevisiae mec2-1 strain, at 50.0 µM, active compounds read high. The procedure, abridged: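 Cells of the genetically defined mec2-1 yeast strain are incubated with test compound. Inhibition of growth is calculated against vehicle-treated controls.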
Test [3] can be described thus: NCI Yeast Anticancer Drug Screen. Data for the sgs1 mgt1 strain (AID 161).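 Note: 0% = growth of cultures given vehicle only.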 The following applies: S. cerevisiae sgs1 mgt1 strain, at 50.0 µM, active compounds read high. An outline of the steps:
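Mutant yeast exposed to compound; growth scored against vehicle-only wells.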

A short description of test [4]: NCI Yeast Anticancer Drug Screen. Data for the cln2 rad14 strain (AID 165).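 Note: 0% = growth equal to vehicle treated cultures.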 The following applies: S. cerevisiae cln2 rad14 strain, at 50.0 µM, active compounds read high. An outline of the steps:
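The screen exposed genetically defined yeast (cln2 rad14) to test compounds and scored growth inhibition relative to vehicle-treated controls.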

Test [5] in a line: NCI Yeast Anticancer Drug Screen. Data for the bub3 strain (AID 167). The following applies: S. cerevisiae bub3 mutant strain, at 50.0 µM, active compounds read high. The procedure, abridged:
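Compounds were applied to a genetically altered yeast strain carrying a cell-cycle control defect. Growth inhibition was scored against vehicle-treated controls.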

A short description of test [6]: NCI Yeast Anticancer Drug Screen. Data for the mlh1 rad18 strain (AID 175). The following applies: S. cerevisiae mlh1 rad18 strain growth inhibition; at 50.0 µM; active compounds read high. The procedure, abridged: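 Compound-treated yeast growth, normalised to vehicle controls. Strain bears defined DNA repair mutations.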

In the case of `NC(Cc1ccc(N(CCCl)Cc2ccccc2)cc1)C(=O)O` (stereo not drawn), the growth inhibition is 10.1% in test [1]; -13.2% in test [2]; 2% in test [3]; -3.85% in test [4]; -29.2% in test [5]; -31.5% in test [6].
Turning to `O=C(COc1ccc(Cl)cc1C(=O)O)Nc1cccc(NC(=O)Nc2cccc(S(=O)(=O)F)c2)c1`, the growth inhibition in test [1] is 2.3%; in test [2], -13.3%; in test [3], -12.9%; in test [4] it was -17.9%; in test [5] it was 1.95%; in test [6], 11.6%.
Turning to `CN(C)P(=O)(N(C)C)N(C)C`, the growth inhibition in test [1] was 23.2%; in test [2], 6.4%; in test [3], -7.05%; in test [4], -16.9%; in test [5], 23.6%; in test [6], 25.1%.
On to `CCOP(=O)(OCC)OCC`, for which the growth inhibition in test [1] is -4.1%; in test [2], -12.8%; in test [3], 19%; in test [4] it was -11.8%; in test [5], -1.15%; in test [6] it was 21.7%.
On to `c1ccc2c(c1)cc1ccc3cccc4ccc2c1c34`, for which the growth inhibition was -6.9% in test [1]; -14.9% in test [2]; 7.15% in test [3]; 15.5% in test [4]; 14.4% in test [5]; 9.9% in test [6].
As to `COCC#CCN(C)C`, the growth inhibition in test [1] was -7.75%; in test [2] it was -8.3%; in test [3], -13.8%; in test [4], 2.85%; in test [5], 9.95%; in test [6], -9.4%.
As for `NC(Cc1ccccc1)c1ccccc1` (stereo not drawn) (tested in a mixture with another compound), the growth inhibition in test [1] is 0.6%; in test [2] it was -17.4%; in test [3], -6.4%; in test [4] it was 9.7%; in test [5] it was 2.6%; in test [6] it was 2.55%.
As for `CCC[CH2][Sn]([I])([CH2]I)[CH2]CCC`, the growth inhibition in test [1] was 98.5% (active); in test [2], 99.1% (active); in test [3] it was 99% (active); in test [4], 98.6% (active); in test [5], 98.8% (active); in test [6], 98.5% (active).
On to `CCCCNC(c1ccc(OC)cc1)C(O)c1ccc(OC)cc1` (stereo not drawn), for which the growth inhibition is 2.35% in test [1]; -17.3% in test [2]; -2.95% in test [3]; -25.6% in test [4]; 7.1% in test [5]; -14.1% in test [6].
As to `CCOP(=O)(OCC)C1CC(C(C)C)CC=C1C` (stereo not drawn), the growth inhibition is 5.4% in test [1]; -8.95% in test [2]; -2.15% in test [3]; 1.25% in test [4]; 3.75% in test [5]; 15.1% in test [6].
With `ClCCCCl`, the growth inhibition in test [1] is 13.2%; in test [2], -15.8%; in test [3] it was -3.85%; in test [4], -7.4%; in test [5], 4.9%; in test [6], -27.6%.
As to `COc1cc2c(cc1OC)[N+]1(C)CCC3OCCC4C[N+]5(C)CCC26C5CC4C3C61` (stereo not drawn), the growth inhibition in test [1] is 6.15%; in test [2] it was 3.45%; in test [3], 2.75%; in test [4], -6%; in test [5], -6.6%; in test [6] it was -13.3%.
In the case of `Clc1ccc(Br)cc1`, the growth inhibition in test [1] was 4.25%; in test [2], -1.55%; in test [3], -5.75%; in test [4], -7.95%; in test [5], 0.45%; in test [6], -1.35%.
Turning to `COc1cc2ccnc(C3(OC(=O)c4ccccc4)CCN(CCc4ccccc4)CC3)c2cc1OC`, the growth inhibition in test [1] was -1.3%; in test [2], -7.15%; in test [3], -21.9%; in test [4] it was -17.1%; in test [5], 2.95%; in test [6], -0.95%.
Take `COC(=O)C1(C(=O)OC)Cc2ccc(C)cc2C2=C1C(=O)c1ccccc1C2=O`: the growth inhibition in test [1] was -25.8%; in test [2], -10.2%; in test [3], 5.5%; in test [4], 7.55%; in test [5], -3.4%; in test [6], 7.85%.
`CCC(CC)CNC(=O)C(C)Br` (stereo not drawn): the growth inhibition in test [1] is 2.05%; in test [2], 1.85%; in test [3], -1.95%; in test [4], 3.05%; in test [5] it was 7.2%; in test [6], -3.65%.
As for `CC(C(O)c1cccnc1)[N+](=O)[O-]` (stereo not drawn), the growth inhibition in test [1] was -21.8%; in test [2], -4.35%; in test [3], -23.6%; in test [4], -10.1%; in test [5], 3.95%; in test [6] it was -17.4%.
With `CN(C)C(=O)CCl`, the growth inhibition in test [1] is 1.85%; in test [2] it was 6.15%; in test [3] it was 20.6%; in test [4], 9.9%; in test [5] it was -5.55%; in test [6] it was 7.25%.
For `O=C(Nc1cccc(F)c1)c1c(O)[nH]c(=S)[nH]c1=O`, the growth inhibition in test [1] is 26.1%; in test [2] it was 14.3%; in test [3] it was 38.4%; in test [4], 10.9%; in test [5], 21.3%; in test [6], 40.2%.
For the molecule `O.O=C(O)C(=O)O.[NH2-].[Zn]`, the growth inhibition in test [1] is -14.6%; in test [2] it was 9.25%; in test [3], -6.5%; in test [4] it was 35.1%; in test [5] it was -2.3%; in test [6], -2.05%.
Regarding `NNC(=O)c1ccc(N)cc1`, the growth inhibition in test [1] was -12.1%; in test [2], -9.75%; in test [3], -8.3%; in test [4], 6.05%; in test [5] it was 4.75%; in test [6], 7.1%.
As for `NP(=S)(Oc1ccc(Cl)cc1)Oc1ccc(Cl)cc1`, the growth inhibition in test [1] was 96.8% (active); in test [2], 65.1%; in test [3], 97.7% (active); in test [4], 60.7%; in test [5] it was 49.3%; in test [6], 91.5% (active).
As for `COc1ccc(C2=CC3=CCC4C(CCC5(C)C(O)CCC45)C3(C)CC2)s1` (stereo not drawn), the growth inhibition in test [1] is 19.2%; in test [2], 11.7%; in test [3] it was 29.6%; in test [4], -0.6%; in test [5] it was -0.1%; in test [6], 26.1%.
Turning to `CCOC(=O)C(=O)C1CCNC1=O` (stereo not drawn), the growth inhibition is 9.2% in test [1]; 3.35% in test [2]; -4.45% in test [3]; -0.25% in test [4]; -3.65% in test [5]; 24.5% in test [6].
Regarding `COc1ccc(CCNC2(C#N)CCCCC2)cc1OC`, the growth inhibition was -9.5% in test [1]; -29.8% in test [2]; 0.05% in test [3]; 10.2% in test [4]; -5.75% in test [5]; -5.25% in test [6].
As for `C(=C/[PH+](c1ccccc1)c1ccccc1)/[PH+](c1ccccc1)c1ccccc1.C(=C/[PH+](c1ccccc1)c1ccccc1)/[PH+](c1ccccc1)c1ccccc1.C(=C/[PH+](c1ccccc1)c1ccccc1)/[PH+](c1ccccc1)c1ccccc1.[Pt]`, the growth inhibition in test [1] was 8.65%; in test [2], 17.6%; in test [3], 36%; in test [4], 36.9%; in test [5], 13.8%; in test [6], 36.5%.
As for `O=C1CC(c2cccc(Br)c2)n2cccc21` (stereo not drawn), the growth inhibition in test [1] was 9.9%; in test [2], -1.1%; in test [3] it was 9.95%; in test [4], 37.5%; in test [5], 13.8%; in test [6] it was -5.7%.
Regarding `O=C(CC(=O)C(F)(F)F)c1cccs1.O=C(CC(=O)C(F)(F)F)c1cccs1.O=C(CC(=O)C(F)(F)F)c1cccs1.[Eu]`, the growth inhibition in test [1] is 27.7%; in test [2] it was 37.6%; in test [3], 39.5%; in test [4], 9.4%; in test [5] it was 39%; in test [6], 23.1%.
With `O=C1CCN2CCCC1C2` (stereo not drawn), the growth inhibition in test [1] is -18.9%; in test [2], -21.3%; in test [3] it was -18.8%; in test [4], -4.15%; in test [5], -16.6%; in test [6], -43.8%.
Take `NC(=O)Cc1nn[nH]n1`: the growth inhibition in test [1] was -16.4%; in test [2] it was -13.8%; in test [3], -27.1%; in test [4], 5.95%; in test [5], -7.35%; in test [6] it was -21.9%.
On to `O=NNc1ccc2ccccc2n1`, for which the growth inhibition in test [1] is -17.1%; in test [2], 23.5%; in test [3], -2%; in test [4], 14.6%; in test [5], 3.2%; in test [6] it was -6.95%.
On to `CO/N=C1\CC(C)N2C(=O)C(C(C)C)NC(=O)C(NC(=O)c3c4nc5c(C(=O)NC6C(=O)NC(C(C)C)C(=O)N7C(C)CC(O)C7C(=O)N(C)CC(=O)N(C)C(C(C)C)C(=O)OC6C)ccc(C)c5oc-4c(C)c(=O)c3N)C(CO)OC(=O)C(C)N(C)C(=O)CN(C)C(=O)C12` (stereo not drawn), for which the growth inhibition in test [1] is 23.1%; in test [2], -18.8%; in test [3] it was 9.35%; in test [4] it was 20%; in test [5], -3.9%; in test [6], 8.45%.
As to `[N-]=[N+]=Nc1cc(=O)oc2ccccc12`, the growth inhibition in test [1] is 25.6%; in test [2], 10.2%; in test [3], -8.25%; in test [4] it was 13.6%; in test [5], 0.9%; in test [6] it was 1.1%.
For the molecule `CC[CH2][Sn](=[O])[CH2]c1ccccc1`, the growth inhibition is 11.9% in test [1]; 24.6% in test [2]; 13.6% in test [3]; 8.9% in test [4]; 17.5% in test [5]; -44.5% in test [6].
For `NC(=O)C(CCN1CCCCC1)(c1ccccc1)c1ccccc1`, the growth inhibition in test [1] is -9.6%; in test [2], -14.9%; in test [3], 5.65%; in test [4], -35.4%; in test [5], -8.8%; in test [6] it was -8.25%.
Take `CN(C)c1ccc(N=Nc2cccc(C(=O)[O-])c2)cc1.CN(C)c1ccc(N=Nc2cccc(C(=O)[O-])c2)cc1.NC1CCCCC1N.[Pt+4]`: the growth inhibition in test [1] is -13.4%; in test [2] it was -4.05%; in test [3] it was -18.4%; in test [4], 1.2%; in test [5], -28.1%; in test [6], 36.5%.
Take `CCCOCC(O)C[As](=O)(O)c1cccc(Cl)c1` (stereo not drawn): the growth inhibition was 2.35% in test [1]; 3.55% in test [2]; 0.3% in test [3]; -4.4% in test [4]; 10.2% in test [5]; -5.55% in test [6].
As for `C/C=C1/C[N+]2([O-])CC[C@@]34c5ccc(OC)cc5N(C)[C@H]3C2CC1C4C(=O)OC` (stereo partly drawn), the growth inhibition in test [1] was 7.65%; in test [2] it was -8.05%; in test [3], -3.1%; in test [4], -6%; in test [5], -10.8%; in test [6] it was 2.25%.

Source of the values: PubChem BioAssay (NCI).
